Screening data (PubChem BioAssay)
CIT2-GFP yeast: modulators of CIT2-GFP expression in yeast, primary screen, S. cerevisiae, GFP fusion, multiplex flow cytometry, MLPCN library; 0.065% of 320,000 active; GFP response vs DMSO, % at 10 µM; S. cerevisiae CIT2-GFP strain, 3 h; 100 means same as DMSO wells;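 active = GFP response relative to DMSO above a set limit, near the screen mean plus 3 SD, cut at about 150% in these data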;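 note: ratio of well median GFP fluorescence to mean of DMSO wells on the plate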
MEP2-GFP yeast: modulators of MEP2-GFP levels in yeast, primary screen, S. cerevisiae, multiplex flow cytometry, MLPCN library; S. cerevisiae MEP2-GFP strain, 3 h; 100% = DMSO control level; GFP response vs DMSO, % at 10 µM; 0.51% of 330,000 active; AID 2016, 2009;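 active = GFP response versus DMSO above a set limit, roughly screen mean plus 3 SD, cut at about 180% in these data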;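 note: median GFP fluorescence of the barcode-gated MEP2-GFP cells per well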
AGP1-GFP MLPCN: modulators of AGP1-GFP expression in yeast TOR pathway, primary screen, cell-based, multiplex flow cytometry, S. cerevisiae, MLPCN library. 3 h; GFP as percent of DMSO wells. GFP response vs DMSO, % at 10 µM. 0.02% of 320,000 active. AID 2066, 2009;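 active = GFP response relative to DMSO above a set limit, near screen average plus 3 SD, cut at about 150% in these data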;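 note: median GFP channel fluorescence of the gated AGP1 strain per well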
RPL19A-GFP yeast: RPL19A-GFP expression modulators in yeast, primary screen, cell-based, S. cerevisiae, multiplex flow cytometry, MLPCN; S. cerevisiae RPL19A-GFP strain, 3 h; stronger effect = lower value; percent response vs DMSO, % at 10 µM; 0.3% of 330,000 active;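 active = percent response vs DMSO below 50%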;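 note: median channel GFP fluorescence of the barcoded RPL19A-GFP strain; ratio of sample median GFP to plate DMSO average so 100% = DMSO; lower means less RPL19A-GFP as with rapamycin TOR inhibition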
LAP4-GFP MLPCN: modulators of LAP4-GFP expression in yeast, primary screen, S. cerevisiae, multiplex flow cytometry, MLPCN library. 3 h; median GFP as percent of DMSO wells. GFP response vs DMSO, % at 10 µM. 0.34% of 320,000 active;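 active = GFP response vs DMSO above a set limit, about the screen mean plus 3 SD, cut at about 150% in these data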
LAP4-GFP pick2: LAP4-GFP expression modulators in yeast, confirmation, cell-based, second cherry pick, flow cytometry; shares compounds with LAP4-GFP MLPCN; S. cerevisiae LAP4-GFP strain, 3 h; GFP response vs DMSO, % at 10 µM; 20% of 590 active; AID 2621, 2010;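 active = GFP signal as percent of the solvent control above about 150%, meaning raised reporter expression, limit read from the data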;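 note: ratio of well median GFP fluorescence to plate DMSO mean so 100% = DMSO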
MEP2 cherry2: modulators of MEP2-GFP levels in yeast, confirmation, S. cerevisiae, flow cytometry GFP, second cherry picks | shares compounds with LAP4-GFP MLPCN | S. cerevisiae MEP2-GFP strain, 3 h | GFP response vs DMSO, % at 10 µM | 10% of 590 active;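 active = GFP signal above 150% of the solvent control wells, that is a rise of more than half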;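 note: median channel GFP fluorescence of all gated yeast cells per well; ratio of median GFP to plate DMSO average so 100% = DMSO level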
RPL19A GFP CP2: RPL19A-GFP modulators in TOR pathway yeast, confirmation, cell-based, S. cerevisiae, flow cytometry, second cherry pick; shares compounds with LAP4-GFP MLPCN; S. cerevisiae RPL19A-GFP strain, 3 h; stronger effect = lower value; 100% means same as DMSO wells; GFP response vs DMSO, % at 10 µM; 3% of 590 active; AID 2623, 2010;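 active = under 65% GFP response relative to DMSO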;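 note: median GFP channel fluorescence per well over the all cells gate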
CIT2-GFP pick2: modulators of CIT2-GFP expression in yeast, confirmation, flow cytometry, second cherry pick, single plex. AID 2624, 2010. S. cerevisiae CIT2-GFP strain, 3 h; DMSO control wells read 100%. shares compounds with LAP4-GFP MLPCN. GFP response vs DMSO, % at 10 µM. 8% of 590 active;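 active = GFP response vs DMSO above about 150%, limit read from the data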;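 note: median green fluorescence per well over all gated yeast cells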
AGP1 GFP CP2: AGP1-GFP expression modulators, hit retest, confirmation, cell-based, flow cytometry, S. cerevisiae, cherry pick set 2 | shares compounds with LAP4-GFP MLPCN | S. cerevisiae AGP1-GFP strain, 3 h | percent response vs DMSO, % at 10 µM | 590 tested, under 10 active | AID 2643, 2010;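 active = over 150 percent of DMSO response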;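 note: median GFP channel fluorescence over all cells without mother daughter split; sample median GFP divided by mean DMSO control so 100% equals DMSO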
Yeast autofluor: compound autofluorescence in yeast s288c, dose response, artefact control for yeast TOR pathway GFP screen, s288c strain. fluorescence change (kMESF span) at 33 µM. 610 tested, under 10 active. S. cerevisiae s288c, 520 nm autofluorescence, flow cytometry, 3 h; stronger effect = higher value; zero means same as solvent-only cells. shares compounds with LAP4-GFP MLPCN;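 active = fluorescence span over the dose series, or activity score, above about 33, limit read from the data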
Yeast autofl DR: autofluorescence of compounds in yeast s288c, dose response, artefact control for yeast TOR pathway GFP screen, primary hits, KU SAR, s288c parental. 110 tested, under 10 active. AID 488829, 2010. S. cerevisiae s288c parental, compound autofluorescence, flow cytometry, 3 h. shares compounds with LAP4-GFP MLPCN. fluorescence change (span) at 33 µM;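 active = fluorescence change span, or the activity score built from it, above 25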
TORC1 bypass: wild-type yeast growth inhibition sparing TORC1 bypass cells, mechanism study for yeast TOR pathway GFP screen, BY4741 wild type, TORC1 bypass strain. shares compounds with LAP4-GFP MLPCN. S. cerevisiae BY4741 spot growth rating, 48-72 h; stronger effect = lower value. growth rating (0-3) at 30 µM. 120 tested, under 10 active. AID 504456, 2011;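 active = growth rating at most 1 for wild type yeast while the TORC1 bypass strain still grows fully, rated 3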
Starred values were filed as active, the others as inactive; · = no result given. Compounds with a hit are over-represented: about 0.93% of the library has one in this group of screens.

SMILES | CIT2-GFP yeast | MEP2-GFP yeast | AGP1-GFP MLPCN | RPL19A-GFP yeast | LAP4-GFP MLPCN | Yeast autofluor | others
CC(C)(C)C(=O)C(Cl)C(=O)Nc1ccccc1 (centres undefined) | 119.1 | 105.4 | 116.0 | 68.8 | 285.5* | 1.64 | Yeast autofl DR=0.1;TORC1 bypass=3
Cc1cccc(N2C(=O)CC(Sc3ncn[nH]3)C2=O)c1 (centres undefined) | 78.2 | 90.3 | 92.8 | 93.2 | 139.6 | ·
Cc1nc2ccc(C(=O)N3c4ccccc4CC3C)cc2s1 (centres undefined) | 89.2 | 100.2 | 90.9 | 95.5 | 100.8 | ·
O=C(COc1ccc2c(c1)oc(=O)c1ccccc12)NCCCN1CCOCC1 | 101.7 | 102.3 | 99.0 | 100.0 | 101.2 | ·
O=C(CN1CCN(c2ccccn2)CC1)Nc1ccc(F)c(F)c1 | 103.6 | 102.2 | 95.5 | 103.2 | 85.9 | ·
Cc1ccc(NS(=O)(=O)c2cccc(C(=O)O)c2)cc1S(=O)(=O)N1CCOCC1 | 100.8 | 103.9 | 94.0 | 97.1 | 87.9 | ·
O=C(O)c1ccccc1SC1CC(=O)N(c2ccc3c(c2)OCO3)C1=O (centres undefined) | 84.9 | 89.4 | 100.5 | 100.4 | 151.3* | 0
COc1ccc2[nH]c3c(c2c1)CCNC3c1ccc([N+](=O)[O-])o1 (centres undefined) | 266.3* | 498.4* | 132.4 | 135.2 | 313.6* | · | LAP4-GFP pick2=316.6*;MEP2 cherry2=564.2*;RPL19A GFP CP2=145.3;CIT2-GFP pick2=414.4*;AGP1 GFP CP2=133.6
O=C(Cc1ccc(Cl)cc1)NNC(=S)NC(=O)c1cccs1 | 108.2 | 104.0 | 113.0 | 108.9 | 198.5* | 1.1
COc1ccccc1NC(=O)C(C)OC(=O)CCC1CCCCC1 (centres undefined) | 103.5 | 112.8 | 93.0 | 107.2 | 81.2 | ·
N#Cc1ccc(OCC(=O)N2CCCC2=O)cc1 | 95.3 | 91.8 | 93.5 | 96.1 | 90.3 | ·
CC1(C)CCC[C@]2(C)[C@H]3CC(=O)O[C@]3(C)CC[C@@H]12 | 96.1 | 113.3 | 97.0 | 106.2 | 92.0 | ·
COc1ccc(C(c2c(C)[nH]n(C(N)=S)c2=O)C(C#N)C#N)cc1 (centres undefined) | 76.6 | 98.3 | 76.2 | 98.0 | 335.3* | 0.41
Cc1ccc(-c2nn(C(C)(C)C)c3ncnc(NS(=O)(=O)c4ccc([N+](=O)[O-])cc4)c23)cc1 | 99.9 | 100.8 | 103.9 | 95.5 | 119.6 | ·
COc1ccc(COC(=O)c2cccc(S(=O)(=O)N3CCCC3)c2)cc1F | 105.3 | 108.0 | 102.0 | 103.8 | 89.8 | ·
CC(=O)c1ccc(N2C(=NC(=O)CCc3ccccc3)SC3CS(=O)(=O)CC32)cc1 (centres undefined) | 104.3 | 83.0 | 66.7 | 77.5 | 65.0 | ·
COc1ccc(CCNC2=C(Cl)C(=O)N(CCc3ccccc3)C2=O)cc1OC | 89.9 | 111.9 | 96.8 | 98.3 | 109.4 | 0
COc1ccc(N2CCN(C(=O)NCc3ccc(C)cc3)CC2)cc1 | 96.1 | 99.7 | 99.0 | 105.0 | 101.6 | ·
COc1ccc(S(=O)(=O)NCCc2cn3nc(C)c(C)nc3n2)cc1F | 97.9 | 120.2 | 23.4 | 62.2 | 85.5 | · | LAP4-GFP pick2=98.1;MEP2 cherry2=99.8;RPL19A GFP CP2=99.4;CIT2-GFP pick2=99.5;AGP1 GFP CP2=98.4
CCOC(=O)N1CCN(c2ccc(N3C(=O)CCCC3=O)cc2[N+](=O)[O-])CC1 | 99.6 | 103.2 | 105.7 | 102.5 | 106.2 | ·
CNc1nc(N)c([N+](=O)[O-])c(Nc2ccccc2)n1 | · | · | · | · | · | · | Yeast autofl DR=0.63;TORC1 bypass=3
CCCc1cc(N2CCN(c3ccccn3)CC2)n2nc(C)c(-c3ccccc3)c2n1 | 101.2 | 103.2 | 101.3 | 100.7 | 103.2 | 0
CCOc1ccccc1C(=O)Nc1cccc2cccnc12 | 96.2 | 104.3 | 90.7 | 103.6 | 87.8 | ·
COC(=O)c1cn(C(=O)c2ccc(C)c(C)c2)c2ccccc12 | 77.9 | 86.2 | 90.8 | 88.3 | 150.9* | · | LAP4-GFP pick2=98.1;MEP2 cherry2=99.8;RPL19A GFP CP2=98.1;CIT2-GFP pick2=99.5;AGP1 GFP CP2=99.8
CCOc1ccc(CCNC(=O)COC(=O)c2ccc[nH]c2=O)cc1OCC | 83.7 | 88.7 | 93.6 | 94.0 | 94.8 | ·
SMILES | CIT2-GFP yeast | MEP2-GFP yeast | AGP1-GFP MLPCN | RPL19A-GFP yeast | LAP4-GFP MLPCN | Yeast autofluor | others
C/C(=N\NC(=O)c1cc2ccccc2cc1O)c1ccccn1 | 96.8 | 119.5 | 100.7 | 96.8 | 216.3* | 1.63
CCOC(=O)Cn1ccc(NC(=O)c2ccc(F)cc2)n1 | 94.3 | 103.8 | 91.5 | 101.5 | 96.9 | ·
Oc1ccc(N=Nc2ccccc2)o1 | 111.6 | 96.8 | 95.7 | 111.5 | 164.8* | 0.41
CC(C)(O)C#Cc1ccc(CN2CCN(C3CCCC3)C(CCO)C2)cc1 (centres undefined) | 88.6 | 92.8 | 110.5 | 85.5 | 169.2* | · | LAP4-GFP pick2=99.2;MEP2 cherry2=104.8;RPL19A GFP CP2=100.0;CIT2-GFP pick2=102.9;AGP1 GFP CP2=100.2
COC(=O)[C@@H](NC(=O)NC1CCCCC1C)C(C)C (some centres undefined) | · | 99.7 | · | 101.2 | · | ·
NC(=O)C1CCN(C(=O)CCc2nc3sc4c(c3c(=O)[nH]2)CCCC4)CC1 | 90.4 | 93.1 | 94.2 | 88.8 | 96.2 | ·
N/C(Cc1ccc(Cl)cc1)=N\OC(=O)c1ccccc1 | 110.7 | 105.8 | 62.1 | 81.8 | 192.4* | 1.7 | LAP4-GFP pick2=218.4*;MEP2 cherry2=165.9*;RPL19A GFP CP2=89.9;CIT2-GFP pick2=225.3*;AGP1 GFP CP2=76.5
